# Bioassay records deposited in PubChem by National Center for Advancing Translational Sciences (NCATS).
# IMPase inh: qHTS Assay for Identifying the Cell-Membrane Permeable IMPase Inhibitors; Inositol monophosphatase 1 (Rattus norvegicus), P97697; CHO-M1 cells, IP1 accumulation, HTRF TR-FRET ratio; inhibition (IP1 accumulation), % at 46.1 µM; 120,000 tested, under 10 active; AID 901, 2007; active = well fitted curve in the direction sought with a large enough effect in the signal ratio, not every such curve was filed as active; inconclusive = small, poorly fitted or top-dose-only effect, or a change in a side signal; inactive = no such curve, though single readings can be large or run the other way; the % refers to the signal ratio;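 note: cells stimulated with carbachol in lithium chloride buffer; plate controls were DMSO basal wells for no effect and reference inhibitor wells for full effect; higher means more IMPase inhibition seen as more IP1 and lower FRET ratio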
#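 The IP-One HTRF competitive assay in carbachol-stimulated CHO-M1 cells quantifies cellular IP1. Compounds spanned up to 46 uM final, and activity is expressed as AC50 from concentration-response fits of the ratio and donor data.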
# ALDH1A1 inh: qHTS Assay for Inhibitors of Aldehyde Dehydrogenase 1 (ALDH1A1); Potency, µM (top dose mostly 75.3 µM), inactives show top-dose activity, negative = inhibition, hits mostly inhibitors; 220,000 compounds, 7.3% hits; Aldehyde dehydrogenase 1A1 (Homo sapiens), P00352; Purified ALDH1A1, NADH fluorescence, propionaldehyde substrate; active = well fitted inhibition curve with a large enough effect, not every such curve was filed as active; inconclusive = small, poorly fitted or top-dose-only effect, or another doubt; inactive = no such curve, though single readings can be large or run the other way;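 note: potency is the fitted concentration of half-maximal effect; plate controls were no enzyme wells and a reference inhibitor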
# HPGD inh: qHTS Assay for Inhibitors of HPGD (15-Hydroxyprostaglandin Dehydrogenase) | 150,000 compounds, 4.3% hits | purified HPGD, NADH fluorescence kinetic, PGE2 substrate | AID 894, 2007 | Potency, µM, without a hit: at the top dose activity change, negative = inhibition, actives largely listed as inhibitors; active = well fitted inhibition curve with a large enough effect, not every such curve was filed as active; inconclusive = small, poorly fitted or top-dose-only effect, or another doubt; inactive = no such curve, though single readings can be large or run the other way; note: potency is the fitted concentration of half-maximal effect
# Target sequence (P15428 whole entry, looked up): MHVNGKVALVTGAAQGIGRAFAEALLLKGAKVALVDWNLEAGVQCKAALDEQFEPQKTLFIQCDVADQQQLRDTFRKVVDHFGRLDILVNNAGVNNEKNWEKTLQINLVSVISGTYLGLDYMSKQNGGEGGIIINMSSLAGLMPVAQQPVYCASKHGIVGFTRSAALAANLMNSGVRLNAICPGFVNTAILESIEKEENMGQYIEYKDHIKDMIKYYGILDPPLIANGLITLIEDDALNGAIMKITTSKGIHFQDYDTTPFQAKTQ
#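 20 nM HPGD preincubated 15 min at room temperature with compound in 50 mM Tris-HCl pH 8, 0.01% Tween 20. Started with 1 mM NAD+ and 30 uM prostaglandin E2; NADH fluorescence (360/450 nm) read 5 times over 30-s intervals, last minus first.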
# PNC assembly inh: High Content Assay for Compounds that inhibit the Assembly of the Perinucleolar Compartment; 140,000 compounds, 3.1% hits; PC3M PTB-GFP, PNC prevalence imaging, 16 h; stronger effect = lower value; activity change (PNC), negative = inhibition, % at 10 µM;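 active = readout at or below -70, meaning at least 70% loss of cells showing the perinucleolar compartment, a nuclear body marking cancer cells; inconclusive = readout between -30 and a set limit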;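 note: plate controls were DMSO wells for no effect and camptothecin positive control wells for full effect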
#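 Read-out is percentage of cells bearing a perinucleolar compartment, from automated 20x imaging of fixed, Hoechst-stained PC3M PTB-GFP cells. Cells were seeded 4 h, then exposed 16 h to compound (23 nl of library stock) in duplicate plates.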
# NPSR antag: qHTS Assay for Antagonists of the Neuropeptide S Receptor: cAMP Signal Transduction; CHO-NPSR cells, cAMP TR-FRET, antagonist mode; AID 1461, 2008; Potency, µM (doses to about 38.3 µM), without a hit: at the highest dose activity change, negative = inhibition, hits mostly inhibitors; 220,000 compounds, 1% hits; note: potency is the fitted concentration of half-maximal effect; nearly all actives have a fitted effect of over 50% in size
# Target sequence (Q6W5P4 whole entry, looked up): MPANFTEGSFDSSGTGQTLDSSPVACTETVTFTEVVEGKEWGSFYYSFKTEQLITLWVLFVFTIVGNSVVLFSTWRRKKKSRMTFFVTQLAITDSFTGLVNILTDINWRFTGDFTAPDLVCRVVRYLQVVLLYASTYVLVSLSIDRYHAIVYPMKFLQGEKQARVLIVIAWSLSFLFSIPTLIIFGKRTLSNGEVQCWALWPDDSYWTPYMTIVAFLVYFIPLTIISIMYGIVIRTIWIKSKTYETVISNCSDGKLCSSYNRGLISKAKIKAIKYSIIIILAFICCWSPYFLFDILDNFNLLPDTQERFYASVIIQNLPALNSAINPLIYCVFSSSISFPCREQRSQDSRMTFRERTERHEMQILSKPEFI
# IMPase Li cell: qHTS Assay for Identifying the Cell-Membrane Permeable IMPase Inhibitors: Potentiation with Lithium; CHO-M1 cells, IP1 TR-FRET (IP-One), carbachol + lithium; Potency, µM (series often up to 59.4 µM), inactives show at the top dose activity, negative = IMPase inhibition, actives largely listed as inhibitors; 210,000 compounds, 0.35% hits;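 note: IP1 builds up when IMPase is blocked and the TR-FRET signal falls; potency is the fitted concentration of half-maximal effect; plate controls were basal vehicle for no effect and high inhibitor control for full effect; nearly all actives have a fitted effect of over 50% in size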
#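 Steps: plate 2000 CHO-M1 cells per well and culture 16–30 h; add compound and lithium; incubate 30 min, 37C; add d2-IP1 tracer and Eu cryptate anti-IP1 antibody in lysis buffer; read after 10 min at room temperature.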
# Starred values were filed as active, the others as inactive; ? = inconclusive; nt = no result given; [ ] = another dose, or the depositor's remark. Only some compounds are listed: those with a hit (about 11% of all), similar ones and a draw of the others. Unless noted, calls come from the whole dose curve; as a rule, active = well fitted curve in the direction sought with a large enough effect; inconclusive = small, poorly fitted or top-dose-only effect, or another doubt; inactive = no such curve, though single readings can be large; an effect the other way counts as inactive or inconclusive. Unless noted, % is set by controls: 0 for no effect and ±100 for the full control effect.
SMILES,IMPase inh,ALDH1A1 inh,HPGD inh,PNC assembly inh,NPSR antag,IMPase Li cell
CN(C(=O)COc1cc(=O)n(C)c2ccccc12)c1ccc(Br)cc1,0.9,22.4µM*,-10.3%,-21.9,-17.3%[46.1 µM],27.7%[38.3 µM]
Cc1ccc(C(=O)N2CCN(c3ncnc4c(-c5ccccc5)nsc34)CC2)cc1,nt,?,nt,nt,-13.9%,16.9%
C=CCN(C(=O)CCC(=O)Nc1cc(C)on1)C(C(=O)NC1CCCC1)c1cccnc1 (configuration not stated),0.0,5.4%,-7.7%,14.5,-9.9%[46.1 µM],-4.6%[38.3 µM]
COCCn1c(SCc2ccc(C(=O)OC)o2)nc2ccccc2c1=O,10.5,-28.0%,-14.2%,24.0,-7.6%[46.1 µM],25.1%
CC(=O)O/N=C(\N)c1cnn2c(C(F)(F)F)cc(C(F)(F)F)nc12,nt,2.5%,nt,nt,-17.3%,nt
CC1(C)Cc2c(c(N3CCCC3)[nH]c(=S)c2C#N)CO1,-2.1,?,-16.6%,20.4,1.0%[46.1 µM],9.2%[38.3 µM]
COc1ccc(S(=O)(=O)Nc2cccc(C(C)=O)c2)cc1Br,nt,31.6µM*,nt,nt,2.9%,1.3%
COc1cc(N=C2C(=O)N3c4c(cccc42)C(C)=CC3(C)C)cc(OC)c1,nt,0.794µM*,-22.8%,9.3,-14.9%,6.7%
O=C(Nc1ccccc1C(=O)N/N=C/c1ccc(F)cc1)c1ccccc1Br,1.0,?,-17.8%,-114.2*,-12.7%[46.1 µM],4.5%[38.3 µM]
Cc1cc(C)c(S(C)(=O)=O)c(Oc2ccc(C(C)(C)C)cc2)n1,2.4,15.8µM*,-6.8%,-1.0,-21.5%[46.1 µM],20.5%[38.3 µM]
O=C(NNc1cccc(Cl)n1)Nc1ccc(Cl)cc1,-2.2,?,-15.4%,-10.9,-5.7%[46.1 µM],-5.3%[38.3 µM]
CCOC(=O)Cc1nnc(NC(=O)CSc2nnc3c4ccccc4n(C(C)C)c3n2)s1,?,28.2µM*,?,-16.7,5.2%[46.1 µM],?
O=C1CC(c2cccc(F)c2)SC(N(c2ccccc2)c2ccccc2)=N1 (configuration not stated),5.6,2.1%,-3.1%,36.7,-28.1%[46.1 µM],12.8%[38.3 µM]
Cc1ccc(N(CC(=O)NN=C2CCN(C)CC2)S(=O)(=O)c2ccc(C)cc2)cc1,nt,?,nt,nt,12.0%,3.6%
CCCNC(=O)c1ccc(C2SCC(=O)N2Cc2ccccc2)cc1 (configuration not stated),nt,-3.2%,3.16µM*,?,-9.2%,17.6%
COC(=O)C1=C(C)OC(N)=C(C#N)C1c1ccccc1 (configuration not stated),17.7,?,-21.5%,-25.4,9.0%[46.1 µM],10.7%[38.3 µM]
CCC(=O)OCC(=O)Nc1ccc2c(c1)OCO2,nt,-10.1%,nt,nt,5.1%,-4.7%
O=C(Cn1ncc2c(=O)oc3ccccc3c21)N1CCN(c2ccccn2)CC1,-2.7,-4.2%,-26.5%,?,-22.1%[46.1 µM],-9.3%[38.3 µM]
O=[N+]([O-])c1ccc(N2CCCCC2)cc1NCCOc1ccccc1,nt,-0.4%,-7.8%,-13.2,-19.1%,8.3%
CC(C)N(C(=O)Cn1c(Cl)nc2ccccc21)C(C)C,nt,5.5%,nt,nt,0.0%,-2.9%
O=C(NCC1CCCO1)c1ccc(C(=O)NCC2CCCO2)cc1 (configuration not stated),-4.2,0.1%,-10.3%,13.0,-0.7%[46.1 µM],1.2%
O=C(CSc1ccccc1C(=O)O)NC1CCCCCC1,nt,nt,nt,nt,41.7%,nt
Cc1ccc2nc(NC(=O)CN(C)S(=O)(=O)c3cccc4nsnc34)sc2c1,-0.1,3.1%,-0.5%,-122.4*,-1.1%[46.1 µM],4.8%[38.3 µM]
Cc1ccc(NC(=S)NN(C)c2nc(C)cnc2C)cc1,nt,-4.2%,-6.1%,-23.5,6.3%,0.4%
O=C(NCc1ccccc1Cl)NCc1ccccc1Cl,nt,nt,nt,nt,-2.8%[7.67 µM],nt
COc1ccc(C(=O)c2coc(-c3ccccc3C(=O)O)c2C(=O)O)cc1,nt,4.9%,-11.3%,-28.2,-1.8%,-3.8%
